Inconclusive results are not listed. Entries that show only a call come without a potency. Active and inactive are the calls of the source. Unless noted, the call rests on the fitted dose curve; in most records, active means well fitted curve in the direction sought with a large enough effect in the repeat runs; inconclusive means weak or mixed curves; inactive means no such curve, though single readings can be large; an effect the other way counts as inactive or inconclusive.
Columns and labels:
[1] = qHTS assay for small molecules that induce genotoxicity in human embryonic kidney cells expressing luciferase-tagged ATAD5 (AID 651632); further: nearly all actives have a fitted effect of over 15% in size; further: potency means the concentration at half of the fitted maximal effect
Outline: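 Quantitative HTS in HEK293T expressing luciferase-tagged ATAD5, whose levels rise upon DNA damage. Exposure ran 16 hr at 37C and 5% CO2, with luminescence read 30 min after Amplite addition at room temperature.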

[2] = qHTS assay for small molecule agonists of the p53 signaling pathway - cell viability (AID 651633; calls by dose curve; further: nearly all actives have a fitted effect of over 30% in size; further: potency means the concentration at half of the fitted maximal effect)
Outline: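 p53RE-bla cells were treated with compound for 16 hours at 37 C. Cytotoxicity was then measured as CellTiter-Glo luminescence after 30 min at room temperature.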

[3] = qHTS assay for small molecules that induce genotoxicity in human embryonic kidney cells expressing luciferase-tagged ATAD5 - cell viability (AID 651634; calls by dose curve; further: nearly all actives have a fitted effect of over 25% in size)
Outline: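 After 15.5 hr incubation with compound at 37C, 5% CO2, HEK293T ATAD5-luciferase cells received CellTiter-Fluor reagent; fluorescence intensity was quantified following 30 min at 37C.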

[4] = qHTS assay for small molecule disruptors of the mitochondrial membrane potential - cell viability (AID 720634; calls by dose curve;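 further: human HepG2 liver cancer cells; nearly all actives have a fitted effect of over 20% in size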)
Outline: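 ATP-based luminescent viability readout (CellTiter-Glo, 30 min, room temperature) in HepG2 cells multiplexed with the m-MPI membrane potential dye; compound exposure lasted 1 hr at 37 C.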

[5] = qHTS assay to test for compound auto fluorescence at 590 nm (red) in HepG2 cells (AID 720674)
Outline: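 HepG2 cells, 2,000 per well in MEM with 10% FBS, attached overnight at 37 C, then got 23 nL compound or DMSO. After 1 hr at 37 C, 5% CO2, red fluorescence was read at 540/590 nm against Rose Bengal sodium as reference.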

[6] = qHTS assay to test for compound auto fluorescence at 535 nm (green) in HepG2 cells (AID 720675)
[7] = qHTS assay to test for compound auto fluorescence at 460 nm (blue) in HEK293 cells (AID 720678)
Outline: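 HEK293, 2,000 cells/well, 10% dialyzed FBS; attach 4-5 hr 37C; pin compound or DMSO; o/n 37C/5% CO2; fluorescence 405/460 nm; triamterene-equivalent units.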

[8] = qHTS assay to test for compound auto fluorescence at 590 nm (red) in HEK293 cells (AID 720679)
Outline: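 Intensity at 540nm excitation and 590nm emission is reported as Rose Bengal sodium-equivalent autofluorescence. Measurements followed overnight exposure (37C, 5% CO2) of HEK293 cells, 2,000 per well, to 23 nL compound.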

[9] = qHTS assay to test for compound auto fluorescence at 535 nm (green) in HEK293 cells (AID 720680)
[10] = qHTS assay to test for compound auto fluorescence at 460 nm (blue) in HEK293 cell free culture (AID 720681); further: potency means the concentration at half of the fitted maximal effect
Outline: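 Compounds were added to cell-free DMEM with 10% FBS and fluorescence read directly. The blue channel used 405 nm excitation and 460 nm emission, with triamterene as the reference fluorophore.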

[11] = qHTS assay to test for compound auto fluorescence at 535 nm (green) in HEK293 cell free culture (AID 720682)
Outline: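 Steps: dispense DMEM/10% FBS into empty wells; pin in compound or DMSO; measure fluorescence at 485/535 nm. Values are fluorescein equivalents.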

[12] = qHTS assay to test for compound auto fluorescence at 590 nm (red) in HEK293 cell free culture (AID 720683)
Outline: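 Cell-free wells of DMEM with 10% FBS received compound, and intrinsic fluorescence was read at excitation/emission 540/590 nm. Values expressed as equivalence to Rose Bengal sodium.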

[13] = qHTS assay to test for compound auto fluorescence at 590 nm (red) in HepG2 cell free culture (AID 720684)
Outline: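 Auto fluorescence equivalency versus Rose Bengal sodium, red channel Ex/Em 540/590 nm; compounds in cell-free MEM/10% FBS; DMSO vehicle control.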

[14] = qHTS assay to test for compound auto fluorescence at 460 nm (blue) in HepG2 cell free culture (AID 720685); further: potency means the concentration at half of the fitted maximal effect
Outline: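 Cell-free plates of MEM plus 10% FBS received 23 nL compound or DMSO vehicle; blue-channel (405/460 nm) intensity scored against triamterene as reference fluorophore.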

[15] = qHTS assay to test for compound auto fluorescence at 535 nm (green) in HepG2 cell free culture (AID 720686)
[16] = qHTS assay to test for compound auto fluorescence at 460 nm (blue) in HepG2 cells (AID 720687); further: potency means the concentration at half of the fitted maximal effect
Outline: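 HepG2 cells in MEM with 10% FBS, attached overnight at 37 C, were exposed to compound or DMSO for 1 hr at 37 C, 5% CO2. Blue fluorescence was read at 405/460 nm, with triamterene as reference fluorophore.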

[17] = biological target: Glucocorticoid receptor (Homo sapiens) (UniProt P04150); experiment: qHTS assay to identify small molecule agonists of the glucocorticoid receptor (GR) signaling pathway (AID 720691; active means well fitted activation curve with a large enough effect in the signal ratio in the repeat runs, not every such curve was filed as active; the % refers to the signal ratio); conditions: GR-bla HeLa, beta-lactamase reporter ratio, 18 h; activation: at 62.4 µM (top of the series)
Chain of Glucocorticoid receptor (Homo sapiens) (P04150 whole entry, looked up): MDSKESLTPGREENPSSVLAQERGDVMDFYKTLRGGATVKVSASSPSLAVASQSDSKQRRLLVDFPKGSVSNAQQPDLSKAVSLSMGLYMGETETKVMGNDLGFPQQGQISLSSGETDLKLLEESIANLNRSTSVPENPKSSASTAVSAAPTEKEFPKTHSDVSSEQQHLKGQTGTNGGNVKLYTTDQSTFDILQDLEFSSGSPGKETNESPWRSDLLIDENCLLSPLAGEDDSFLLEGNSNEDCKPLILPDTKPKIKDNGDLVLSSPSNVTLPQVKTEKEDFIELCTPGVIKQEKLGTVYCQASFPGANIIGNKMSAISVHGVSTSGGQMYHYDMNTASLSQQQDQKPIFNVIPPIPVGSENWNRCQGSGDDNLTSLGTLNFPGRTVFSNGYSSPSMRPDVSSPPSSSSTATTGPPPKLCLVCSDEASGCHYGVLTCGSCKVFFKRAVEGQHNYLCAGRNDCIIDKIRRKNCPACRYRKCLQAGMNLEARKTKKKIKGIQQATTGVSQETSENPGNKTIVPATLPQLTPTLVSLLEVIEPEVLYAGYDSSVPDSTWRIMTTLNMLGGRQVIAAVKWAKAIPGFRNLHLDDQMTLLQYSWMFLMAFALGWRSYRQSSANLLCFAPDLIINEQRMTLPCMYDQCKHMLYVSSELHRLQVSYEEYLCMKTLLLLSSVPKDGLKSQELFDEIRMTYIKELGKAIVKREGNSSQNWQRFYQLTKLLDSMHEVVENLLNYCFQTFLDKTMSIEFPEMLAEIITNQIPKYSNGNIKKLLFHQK
Outline: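 Cells: GR-bla HeLa, endogenous GR with stably integrated GRE-beta-lactamase reporter. Treatment 18 h, 37 C, compounds delivered in DMSO. Detection via LiveBLAzer B/G FRET substrate, 2 h RT, fluorescence intensity.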

[18] = qHTS assay for small molecule disruptors of the mitochondrial membrane potential (AID 720635)
Outline: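 HepG2 cells exposed to compound 1 hr at 37C, then Mito-MPS dye 30 min. Ratio read of aggregate (540/590 nm) versus monomer (490/535 nm) fluorescence.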

[19] = biological target: Glucocorticoid receptor (Homo sapiens) (UniProt P04150); experiment: qHTS assay to identify small molecule antagonists of the glucocorticoid receptor (GR) signaling pathway (AID 720692; active means well fitted inhibition curve with a large enough effect in the signal ratio in the repeat runs, not every such curve was filed as active; the % refers to the signal ratio; further: potency means the concentration at half of the fitted maximal effect)
Outline: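 Quantitative HTS in antagonist format: HeLa cells expressing endogenous GR and a stably integrated GRE-bla reporter, stimulated with 5 nM dexamethasone (final) alongside test compounds for 18 h.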
Tags describe the fitted curve by direction and shape or compound fluorescence and quenching.

SMILES | Potency [1] | Potency [2] | Potency [3] | Potency [4] | outcome [5] | Potency [6] | Potency [7] | outcome [8] | outcome [9] | Potency [10] | outcome [11] | outcome [12] | outcome [13] | Potency [14] | Potency [15] | Potency [16] | Potency [17] | Potency [18] | Potency [19]
O=C1OC(=O)c2cc(-c3ccc4c(c3)C(=O)OC4=O)ccc21 | inactive | inactive | inactive | inactive | inactive | inactive | inactive | inactive | inactive | inactive | inactive | inactive | inactive | inactive | inactive | inactive | inactive |  | 
O=C1CCC(c2ccccc2)(C2CCN(Cc3ccccc3)CC2)C(=O)N1 (configuration not stated) | inactive | inactive | inactive | inactive |  | inactive | inactive | inactive |  | inactive | inactive | inactive | inactive | inactive | inactive | inactive | inactive | inactive | 
c1ccc(-n2cnnn2)cc1 | inactive | inactive |  | inactive | inactive | inactive | inactive | inactive | inactive | inactive | inactive | inactive | inactive | inactive |  | inactive | inactive | inactive | inactive
NCc1cccc(C2CCN(C(=O)c3ccc(C#Cc4ccccc4F)o3)CC2)c1 | inactive | 61.1 µM (active) |  | inactive | inactive | inactive | inactive | inactive | inactive | inactive |  | inactive | inactive | inactive | inactive | inactive |  | inactive | 
Cc1ccc2nc(-c3ccc(N)cc3)sc2c1S(=O)(=O)O | 0.85 µM (active) | inactive | inactive |  | inactive | inactive |  | inactive | inactive | 15.8 µM (active) | inactive | inactive | inactive | 25.1 µM [fluorescent] (active) |  | 22.4 µM [fluorescent] (active) | inactive |  | inactive
C[C@@H]1C[C@H]2[C@@H]3C[C@H](F)C4=CC(=O)C=C[C@]4(C)[C@@]3(Cl)[C@@H](O)C[C@]2(C)[C@H]1C(=O)COC(=O)C(C)(C)C | inactive | inactive |  | inactive | inactive | inactive | inactive | inactive | inactive | inactive | inactive | inactive | inactive | inactive | inactive | inactive |  | inactive | 
CN1CC[C@H](c2c(O)cc(O)c3c(=O)cc(-c4ccccc4Cl)oc23)[C@H](O)C1 | inactive | inactive | inactive | inactive | inactive | inactive | inactive | inactive | inactive | inactive | inactive | inactive | inactive | inactive |  | inactive |  |  | 0.674 µM (active)
